# Over roughly 8,300 sequences, “log2 fold change of degron read counts, EGFP-low vs EGFP+ sorted cells (limma voom), compound-induced degradation” has its median near -1.1; the highest 2% begin near 3.2. This excerpt belongs to a sample that is enriched for the highest values.
# T1: CRBN, Q96SW2
# T1 chain: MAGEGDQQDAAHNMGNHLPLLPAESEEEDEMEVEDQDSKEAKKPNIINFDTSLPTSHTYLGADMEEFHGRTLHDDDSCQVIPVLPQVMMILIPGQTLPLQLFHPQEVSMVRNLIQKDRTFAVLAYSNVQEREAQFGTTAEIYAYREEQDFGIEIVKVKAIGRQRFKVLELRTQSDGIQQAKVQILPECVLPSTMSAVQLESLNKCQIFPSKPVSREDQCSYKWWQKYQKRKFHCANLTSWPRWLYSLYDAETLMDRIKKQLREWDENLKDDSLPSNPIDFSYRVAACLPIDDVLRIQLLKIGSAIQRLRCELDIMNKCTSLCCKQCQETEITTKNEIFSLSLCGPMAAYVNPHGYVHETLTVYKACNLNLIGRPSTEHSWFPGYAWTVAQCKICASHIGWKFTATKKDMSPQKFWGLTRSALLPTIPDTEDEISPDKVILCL
# Target: T1, CRBN, Q96SW2
# Test: log2 fold change of degron read counts, EGFP-low vs EGFP+ sorted cells (limma voom), compound-induced degradation; higher = more compound-induced degradation of the degron-EGFP fusion; degrons are variants of IKZF1/3 zinc finger 2; compound dose not given here
# Conditions: Jurkat, 18 h
# [1] = compound: compound 19 (5-tert-butyl-thalidomide)
# [2] = compound: compound 22 (5-morpholino-thalidomide)
# [3] = compound: compound 33 (diphenyl IMiD analogue)
# 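Further: pooled lentiviral library of zinc finger degron-EGFP fusions in mCherry-positive Jurkat cells, FACS-sorted after compound exposure, with degron abundance counted by next-generation sequencing.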
Sequence,log2 fold change of degron read counts [1],log2 fold change of degron read counts [2],log2 fold change of degron read counts [3],log2 fold change of degron read counts (compound: thalidomide)
"FTCPQCGAWFTQKGNLLRHIKL [46F_47T_49P_50Q_52G_53A_54W_55F_67L_, Q9UKT9]",-1.97,-1.41,0.47,-0.222
"FHCPICGHTFTQKGNLLRHIKL [46F_47H_49P_50I_52G_53H_54T_55F_67L_, Q9UKT9]",-2.42,-2.36,-1.31,-1.65
"FQCNQCGHKFTQKGNLLRHIKL [46F_47Q_49N_50Q_52G_53H_54K_55F_67L_, Q9UKT9]",-3.13,-3.72,-2.89,-2.56
"FICEICGRSFTQKGNLLRHIKL [46F_47I_49E_50I_52G_53R_54S_55F_67L_, Q9UKT9]",-2.87,-2.13,-1.31,-0.772
"FYCEICGRYFTQKGNLLRHIKL [46F_47Y_49E_50I_52G_53R_54Y_55F_67L_, Q9UKT9]",1.09,0.388,-0.525,-1.2
"FWCNICGACFTQKGNLLRHIKL [46F_47W_49N_50I_52G_53A_54C_55F_67L_, Q9UKT9]",2.95,3.36,1.98,0.445
"FYCNICGACFTQKGNLLRHIKL [46F_47Y_49N_50I_52G_53A_54C_55F_67L_, Q9UKT9]",2.86,3.15,1.94,0.278
"FKCNICGACFTQKGNLLRHIKL [46F_47K_49N_50I_52G_53A_54C_55F_67L_, Q9UKT9]",-1.31,-2.26,-2.53,-1.43
"FRCNICGACFTQKGNLLRHIKL [46F_47R_49N_50I_52G_53A_54C_55F_67L_, Q9UKT9]",-1.25,-0.613,0.532,0.406
"FSCNICGACFTQKGNLLRHIKL [46F_47S_49N_50I_52G_53A_54C_55F_67L_, Q9UKT9]",0.632,1.69,2.11,1.06
"FQCNICGACFTQKGNLLRHIKL [46F_47Q_49N_50I_52G_53A_54C_55F_67L_, Q9UKT9]",-0.735,1.82,1.65,3.38
"FVCDQCGAFFTQKGNLLRHIKL [46F_47V_49D_50Q_52G_53A_54F_55F_67L_, Q9UKT9]",-2.6,-2.32,-2.12,-2.19
"FFCSVCGHPFTQKGNLLRHIKL [46F_47F_49S_50V_52G_53H_54P_55F_67L_, Q9UKT9]",-0.493,-1.26,-1.56,-1.25
"FWCPVCGAHFTQKGNLLRHIKL [46F_47W_49P_50V_52G_53A_54H_55F_67L_, Q9UKT9]",2.57,3.79,1.99,0.84
"FVCPVCGAHFTQKGNLLRHIKL [46F_47V_49P_50V_52G_53A_54H_55F_67L_, Q9UKT9]",-0.62,1.87,1.15,2.07
"FDCPVCGAHFTQKGNLLRHIKL [46F_47D_49P_50V_52G_53A_54H_55F_67L_, Q9UKT9]",2.9,1.04,0.819,1.19
"FMCPVCGAHFTQKGNLLRHIKL [46F_47M_49P_50V_52G_53A_54H_55F_67L_, Q9UKT9]",-0.687,0.177,2.13,0.77
"FGCPVCGAHFTQKGNLLRHIKL [46F_47G_49P_50V_52G_53A_54H_55F_67L_, Q9UKT9]",2.85,0.903,1.38,0.174
"FRCPVCGAHFTQKGNLLRHIKL [46F_47R_49P_50V_52G_53A_54H_55F_67L_, Q9UKT9]",-0.862,-0.227,0.973,0.478
"FYCPVCGAHFTQKGNLLRHIKL [46F_47Y_49P_50V_52G_53A_54H_55F_67L_, Q9UKT9]",2.89,3.48,2.31,0.928
"FQCPVCGAHFTQKGNLLRHIKL [46F_47Q_49P_50V_52G_53A_54H_55F_67L_, Q9UKT9]",-0.252,1.64,1.32,3.27
"FACPVCGAHFTQKGNLLRHIKL [46F_47A_49P_50V_52G_53A_54H_55F_67L_, Q9UKT9]",2.93,1.05,0.871,0.221
"LACEICGFLCTQKGNLLRHIKL [46L_47A_49E_50I_52G_53F_54L_55C_67L_, Q9UKT9]",0.343,-0.688,-1.12,-0.901
"FGCDICGAFFTQKGNLLRHIKL [46F_47G_49D_50I_52G_53A_54F_55F_67L_, Q9UKT9]",0.984,-0.922,1.74,-1.18
"FECPICGHKFTQKGNLLRHIKL [46F_47E_49P_50I_52G_53H_54K_55F_67L_, Q9UKT9]",-3.48,-2.51,-2.67,-1.19
"FDCEICGRLFTQKGNLLRHIKL [46F_47D_49E_50I_52G_53R_54L_55F_67L_, Q9UKT9]",-2.24,-1.71,-0.0163,-0.815
"FWCDICGATFTQKGNLLRHIKL [46F_47W_49D_50I_52G_53A_54T_55F_67L_, Q9UKT9]",2.74,3.05,0.604,-1.08
"FGCEICGREFTQKGNLLRHIKL [46F_47G_49E_50I_52G_53R_54E_55F_67L_, Q9UKT9]",-2.14,-2.75,-2.14,-2.84

# Source: the supplement of paper PMC12645437, “Orthogonal IMiD-Degron Pairs Induce Selective Protein Degradation in Cells” (ACS Chemical Biology, 2025)
